Among the test systems are HCT-15 colon; HT29 colon; SNB-75 CNS; SNB-19 CNS; U251 CNS; PC-3 prostate; SK-MEL-5 melanoma; UACC-62 melanoma; LOX IMVI melanoma; SK-MEL-28 melanoma; SK-MEL-2 melanoma; EKVX NSCLC; SN12C renal; UO-31 renal; TK-10 renal; ACHN renal; CAKI-1 renal; A498 renal; CCRF-CEM leukemia; MOLT-4 leukemia.
Holding throughout (assay): NCI-60 one-dose screen, 48 h (100 = growth as untreated, 0 = no growth, -100 = all killed)
Settings in all cases: 10 µM unless noted

This is part of a sample that, as a whole, favours compounds with a hit. Of some 83,000 tested, about 20% had one in any assay.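 Interpretation: 100, growth as untreated; towards 0, rising growth inhibition; 0, no net growth; 0 to -100, cell death. Compounds scoring below 10 were considered active.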 Unmarked numbers belong to inactive results. Activity calls are given as the source filed them.

In the case of `CCN(CC)CCCNc1nc2ccccc2c2c(=O)c3cc(Cl)ccc3sc12`, the growth in the experiment with HCT-15 colon was 36.2%; with HT29 colon, 11.7%; in the experiment on SNB-75 CNS it was 68.3%; with SNB-19 CNS it was 79.6%; in the experiment on U251 CNS it was 41.5%; with PC-3 prostate it was 54.7%. The growth with SK-MEL-5 melanoma was 92.7%; in the experiment on UACC-62 melanoma, 73.8%; in the experiment with LOX IMVI melanoma, -81.2% (active); in the experiment on SK-MEL-28 melanoma, 84.3%; in the experiment on SK-MEL-2 melanoma, 108%; with EKVX NSCLC, 79.1%. For the same compound, the growth with SN12C renal is 66.9%; in the experiment with UO-31 renal, 33.8%; in the experiment on TK-10 renal, 68.7%; in the experiment on ACHN renal it was 47.3%; in the experiment on CAKI-1 renal, 23%; in the experiment on A498 renal, 41.4%. The growth is 11.7% with CCRF-CEM leukemia and 5.32% (active) with MOLT-4 leukemia.

With `CN(C)c1ccc(/C=N\Nc2cc(=O)[nH]c3ccc(Cl)cc23)cc1`, the growth with HCT-15 colon was 99.3%; in the experiment on HT29 colon it was 96%; in the experiment with SNB-75 CNS it was 78.4%; in the experiment on SNB-19 CNS it was 96.9%; in the experiment on U251 CNS, 99.8%; in the experiment on PC-3 prostate it was 86.4%. Moreover, the growth was 98.3% in the experiment with SK-MEL-5 melanoma; 82.1% in the experiment with UACC-62 melanoma; 99% in the experiment with LOX IMVI melanoma; 114% in the experiment on SK-MEL-28 melanoma; 91.2% with SK-MEL-2 melanoma; 85.7% with EKVX NSCLC. For the same compound, the growth in the experiment with SN12C renal is 104%; with UO-31 renal, 67.9%; in the experiment on TK-10 renal, 127%; in the experiment with ACHN renal, 95.2%; with CAKI-1 renal it was 90.9%; in the experiment on A498 renal, 123%. Moreover, the results for the growth with CCRF-CEM leukemia and with MOLT-4 leukemia were 95.4% and 87.1%, respectively.

For the compound `FC(F)(F)c1cc(Nc2ccc3c(OCCCN4CCOCC4)cccc3n2)ccc1Cl`, the growth is -39.8% (active) in the experiment on HCT-15 colon; -22.7% (active) in the experiment with HT29 colon; 40.8% with SNB-75 CNS; 35.9% in the experiment on SNB-19 CNS; 9.5% (active) in the experiment on U251 CNS; 33.5% with PC-3 prostate. For the same compound, the growth in the experiment on SK-MEL-5 melanoma was 69.5%; in the experiment with UACC-62 melanoma, 55.3%; in the experiment with LOX IMVI melanoma it was -37.6% (active); in the experiment on SK-MEL-28 melanoma, 41.9%; with SK-MEL-2 melanoma, 99.6%; in the experiment on EKVX NSCLC it was 48.8%. Besides, the growth with SN12C renal is 66.9%; with UO-31 renal, 51%; with TK-10 renal, 76.6%; in the experiment on ACHN renal, 50.7%; with CAKI-1 renal it was 55.9%; with A498 renal it was 67.1%. Also, the growth was 24.8% in the experiment with CCRF-CEM leukemia and 18.3% in the experiment with MOLT-4 leukemia.

Turning to `COc1ccc(-c2nc3sc(-c4ccc(Cl)cc4)cn3n2)cc1`, the growth in the experiment on HCT-15 colon was 72%; in the experiment on HT29 colon, 17.3%; with SNB-75 CNS, -1.66% (active); in the experiment on SNB-19 CNS, -1.95% (active); in the experiment on U251 CNS it was -67.9% (active); in the experiment on PC-3 prostate, 58.1%. For the same compound, the growth in the experiment with SK-MEL-5 melanoma is 72.6%; in the experiment with UACC-62 melanoma, 68.6%; with LOX IMVI melanoma, 54.2%; with SK-MEL-28 melanoma it was 100%; with SK-MEL-2 melanoma, 106%; in the experiment with EKVX NSCLC, 47.5%. Moreover, the growth with SN12C renal is 5.26% (active); in the experiment on UO-31 renal, -7.46% (active); in the experiment on TK-10 renal, -30.8% (active); with ACHN renal it was -74% (active); in the experiment with CAKI-1 renal, -3.32% (active); in the experiment on A498 renal it was -25.3% (active). Further, the growth is 69.5% in the experiment on CCRF-CEM leukemia and 82.6% with MOLT-4 leukemia.

As to `O=C(N/N=C/[C@H](O)[C@H](O)[C@H](O)CO)c1ccc(NC(=O)c2cccnc2)cc1`, the growth with HCT-15 colon is 106%; in the experiment with HT29 colon it was 104%; in the experiment with SNB-75 CNS, 97.4%; in the experiment with SNB-19 CNS, 97.7%; in the experiment with U251 CNS, 105%; in the experiment on PC-3 prostate, 96.3%. Further, the growth is 104% in the experiment on SK-MEL-5 melanoma; 96.2% with UACC-62 melanoma; 99.1% in the experiment with LOX IMVI melanoma; 112% in the experiment on SK-MEL-28 melanoma; 118% in the experiment with SK-MEL-2 melanoma; 105% in the experiment with EKVX NSCLC. Moreover, the growth in the experiment with SN12C renal is 94.5%; in the experiment on UO-31 renal, 83.7%; with TK-10 renal it was 104%; in the experiment on ACHN renal, 109%; in the experiment with CAKI-1 renal, 94.1%; in the experiment with A498 renal, 99.3%. Moreover, the growth in the experiment on CCRF-CEM leukemia was 99.2%.

For `O=c1[nH]c2c(ccc3cnccc32)c2c1CCC2`, the growth in the experiment on HCT-15 colon is 1.99% (active); in the experiment with HT29 colon, 7.54% (active); with SNB-75 CNS, -33.4% (active); in the experiment with SNB-19 CNS, 3.98% (active); with U251 CNS, 5.85% (active); with PC-3 prostate it was 0.402% (active). In addition, the growth was -48.5% (active) in the experiment on SK-MEL-5 melanoma; -81.3% (active) in the experiment with UACC-62 melanoma; 0.937% (active) in the experiment on LOX IMVI melanoma; -52.7% (active) with SK-MEL-28 melanoma; -15.9% (active) with SK-MEL-2 melanoma; -13.5% (active) with EKVX NSCLC. For the same compound, the growth with SN12C renal is 7.16% (active); in the experiment with UO-31 renal, -11.5% (active); in the experiment on TK-10 renal, -5.65% (active); in the experiment with ACHN renal, 6.67% (active); in the experiment on CAKI-1 renal it was -19.9% (active); with A498 renal it was -51.5% (active). Besides, the values for the growth in the experiment with CCRF-CEM leukemia and in the experiment on MOLT-4 leukemia were -22.3% (active) and 15.9%, respectively.

Turning to `Cc1cc(N2CCCC2)nc(N(CCCNc2ccnc3cc(Cl)ccc23)Cc2ccccn2)n1`, the growth is 32.3% in the experiment with HCT-15 colon; 11.2% in the experiment with HT29 colon; 77.4% in the experiment with SNB-75 CNS; 65.9% with SNB-19 CNS; 55.3% with U251 CNS; 52% in the experiment with PC-3 prostate. Also, the growth with SK-MEL-5 melanoma was 50.9%; in the experiment with UACC-62 melanoma, 79.8%; with LOX IMVI melanoma, 32.3%; in the experiment on SK-MEL-28 melanoma, 69.8%; in the experiment on SK-MEL-2 melanoma it was 71.7%; in the experiment with EKVX NSCLC it was 66.2%. Moreover, the growth was 52% in the experiment on SN12C renal; 5.6% (active) in the experiment with UO-31 renal; 80.3% in the experiment on TK-10 renal; 80.8% in the experiment with ACHN renal; 84.4% in the experiment on CAKI-1 renal; 42% in the experiment with A498 renal. In addition, the growth with CCRF-CEM leukemia is 55%.

Regarding `O=c1c2cc(C(F)(F)F)ccc2sc2c(NCCCNCCO)nc3ccccc3c12`, the growth is -67.2% (active) in the experiment with HCT-15 colon; -41.4% (active) in the experiment with HT29 colon; 56.9% in the experiment with SNB-75 CNS; 23.2% in the experiment on SNB-19 CNS; -60.6% (active) in the experiment with U251 CNS; 23% in the experiment with PC-3 prostate. In addition, the growth is 38.3% in the experiment on SK-MEL-5 melanoma; 74.8% with UACC-62 melanoma; -95.6% (active) with LOX IMVI melanoma; 55.5% in the experiment with SK-MEL-28 melanoma; 84.7% in the experiment on SK-MEL-2 melanoma; 67.3% with EKVX NSCLC. For the same compound, the growth with SN12C renal is 36.1%; in the experiment with UO-31 renal, 23.2%; with TK-10 renal it was -0.0148% (active); with ACHN renal, 2.14% (active); with CAKI-1 renal, -67.2% (active); in the experiment on A498 renal it was 21.8%. Besides, the growth with CCRF-CEM leukemia is -12.5% (active).

For the origin of these results see PubChem BioAssay (NCI).
